Laboratory results reported in PubChem BioAssay (NCATS).
Records with an inconclusive call do not appear. Where a call stands in place of a potency, no number is given. Activity calls are given as the source filed them. Calls follow the shape of the dose curve; as a rule, active = well fitted cell-killing curve with a large enough effect; inconclusive = small, poorly fitted or top-dose-only effect; inactive = no such curve, though single readings can be large or run the other way. Non-standard residues stand in square brackets, D forms with d. Residues, ends and D or L forms follow the SMILES beside them. *: point of attachment. Nva = CCC[C@H](N)C(=O)O; Cbz = O=C(OCc1ccccc1)*

Experiment: Quantitative High-Throughput drug screen in 47 multiple myeloma cell lines against the NCATS MIPE library collection: NCIH929_DSMZ cell viability assay (AID 1918978); also: nearly all actives have a fitted effect of over 35% in size
Conditions: NCI-H929 myeloma viability, CellTiter-Glo ATP, 48 h; series mostly up to 45.8 µM
Source text: PI: Beverly A. Mock Ph.D.
Laboratory of Cancer Biology and Genetics,
Center for Cancer Research, National Cancer Institute,
National Institute of Health, Bethesda, Maryland
Drug resistance and disease progression are common in multiple myeloma (MM) patients, underscoring the need for new therapeutic combinations. […] We hypothesized that effective combinations would reduce MYC expression and enhance p16 activity. […] These preclinical data identify potentially useful drug combinations for evaluation in drug-resistant MM and reveal potential mechanisms of combined drug sensitivity.
Described herein is the primary MIPE qHTS used to cherrypick compounds. Validated compounds were then further tested for potential synergistic activiy.
[1] Peat TJ, Gaikwad SM, Dubois W, Gyabaah-Kessie N, Zhang S, Gorjifard S, Phyo Z, Andres M, Hughitt VK, Simpson RM, Miller MA, Girvin AT, Taylor A, Williams D, D'Antonio N, Zhang Y, Rajagopalan A, Flietner E, Wilson K, Zhang X, Shinn P, Klumpp-Thomas C, McKnight C, Itkin Z, Chen L, Kazandijian D, Zhang J, Michalowski AM, Simmons JK, Keats J, Thomas CJ, Mock BA. Drug combinations identified by high-throughput screening promote cell cycle transition and upregulate Smad pathways in myeloma. Cancer Lett. 2023 Aug 1;568:216284. doi: 10.1016/j.canlet.2023.216284. Epub 2023 Jun 24. PMID: 37356470; PMCID: PMC10408729.
SEQUENCE No. (e.g., 1, 2, 3, etc.); […] (e.g., Cells, Incubation, Reagent, etc.); VALUE and DESCRIPTION.
1; Cells; 5 uL; white, solid bottom 1536-well Greiner assay plate.
2; Compounds; 23 nL; Kalypsis pin tool (Wako USA) equipped with a 1536-well pin head to transfer to the assay plates.
3; Incubation; 48 hours; 37C incubation.
4; Reagent;5uL; CellTiter Glo (Promega).
5; Detector; 425V; Luminescence; Viewlux PerkinElmer.
NOTES (numbers refer to Sequence numbers above)
1. The cell-based screening methods employed in this study were like those previously published. Briefly, the corresponding myeloma cell lines were screened in 1,536-well plates with 500 cells, 5-uL per well for inhibition of cell viability (assessed by measuring ATP levels with CellTiterGlo).
2. NCATS MIPE 4.0 library of approved and investigational drugs were added using the Kalypsis pin tool. Wells treated with DMSO only for 100% viability and media only for 0% viability were used as controls.
3. The assay plates were covered and incubated for 48 hours in a 37C, 5% CO2 incubator with controlled humidity.
4. After 48 hours, CellTilter-GloTM luminescent substrate mix (Promega) reagent was added to the assay plate and plates we incubated for 5 min at room temperature.
5. Signal was measured as median relative luminescence units on a ViewLux (PerkinElmer) multiplate reader.
[1] Heske CM, Davis MI, Baumgart JT, Wilson K, Gormally MV, Chen L, Zhang X, Ceribelli M, Duveau DY, Guha R, Ferrer M, Arnaldez FI, Ji J, Tran HL, Zhang Y, Mendoza A, Helman LJ, Thomas CJ. Matrix Screen Identifies Synergistic Combination of PARP Inhibitors and Nicotinamide Phosphoribosyltransferase (NAMPT) Inhibitors in Ewing Sarcoma. Clin Cancer Res. 2017 Dec 1;23(23):7301-7311. doi: 10.1158/1078-0432.CCR-17-1121. Epub 2017 Sep 12. PMID: 28899971; PMCID: PMC6636827.
Potency is read from the fitted curve at half-maximal effect.

Structure (SMILES)	Potency
Oc1ccc(-c2ccc(-c3cc(Nc4cccc(CNC5CC5)c4)n[nH]3)cc2)c(O)c1	1.18 µM (active)
NC[C@H]1O[C@H](O[C@H]2[C@@H](O)[C@@H](O[C@H]3O[C@H](CO)[C@@H](O)[C@H](N)[C@@H]3O)[C@H](N)C[C@@H]2N)[C@H](N)C[C@H]1O	inactive
COc1cc(N2CCC(C(N)=O)CC2)ccc1Nc1nc(N)c(Cl)c(Nc2ccccc2S(=O)(=O)C(C)C)n1	0.0935 µM (active)
Nc1ccn(C2CO[C@H](CO)O2)c(=O)n1 (stereo not given in full)	inactive
CCC[C@H]1C[C@H](C(=O)N[C@@H]([C@@H]2O[C@@H](SC)[C@@H](O)[C@@H](O)[C@@H]2O)[C@H](C)Cl)N(C)C1	inactive
C[C@H](NC(=O)C(C#N)=Cc1cccc(Br)n1)c1ccccc1	1.66 µM (active)
C=CC1=C(C(=O)O)N2C(=O)[C@@H](NC(=O)C(=NO)c3csc(N)n3)[C@H]2SC1	inactive
CC(C)N(CC[C@H](c1ccccc1)c1cc(CO)ccc1O)C(C)C	inactive
CCC(C(=O)O)C1CCC(C)C(C(C)C(O)C(C)C(=O)C(CC)C2OC3(C=CC(O)[C@@]4(CC[C@](C)(C5CC[C@@](O)(CC)C(C)O5)O4)O3)C(C)CC2C)O1 (stereo not given in full)	10.5 µM (active)
O=C1NCCc2[nH]c(-c3ccncc3)cc21	2.64 µM (active)
CC(Oc1ccc(O)cc1)(P(=O)(O)O)P(=O)(O)O	inactive
Cc1cc(Nc2ncc3c(n2)N(C)C(=O)N(c2cc(NC(=O)c4cccc(C(F)(F)F)c4)ccc2C)C3)n(C)n1	1.05 µM (active)
CCCCCCCCc1ccc(CCC(N)(CO)CO)cc1	7.43 µM (active)
COc1cc2c(cc1O)CCC1C2CC[C@@]2(C)C1CC[C@@H]2O (stereo not given in full)	7.43 µM (active)
O=C(NCc1ccccc1)[C@H](Cc1ccccc1)NC(=O)[C@@H]1O[C@@H]1C(=O)NCCc1ccc(O)cc1	inactive
Cc1cc(-c2nnc3n2CCCCC3)c(C)n1-c1ccccc1	inactive
C[C@@H]1C(=O)O[C@H]2CC34[C@H]5C[C@@H](C(C)(C)C)C36[C@H](OC(=O)[C@@H]6O)O[C@@]4(C(=O)O5)[C@]21O (stereo not given in full)	inactive
C[C@H](O)[C@@H]1C(=O)N2C(C(=O)O)=C(S[C@@H]3CN[C@H](CNS(N)(=O)=O)C3)[C@@H](C)[C@@H]12	inactive
CCCNC(=O)[C@H]1O[C@H]1C(=O)N[C@H](C(=O)N1CCC[C@@H]1C(=O)OC)C(C)CC (stereo not given in full)	4.69 µM (active)
CN1C(C(=O)Nc2ccccn2)=C(O)c2sc(Cl)cc2S1(=O)=O	1.66 µM (active)

Structure (SMILES)	Potency
CC(C(C)N1CC(=O)NC(=O)C1)N1CC(=O)NC(=O)C1 (stereo not given)	inactive
NC(=O)Nc1cc(-c2ccc(CN3CCOCC3)cc2)sc1C(N)=O	2.64 µM (active)
Nc1ccn(C[C@@H](CO)OCP(=O)(O)O)c(=O)n1	inactive
CCCCCCCCCCCC(CC1OC(=O)C1CCCCCC)OC(=O)C(CC(C)C)NC=O (stereo not given)	inactive
CCCNS(=O)(=O)Nc1ncnc(OCCOc2ncc(Br)cn2)c1-c1ccc(Br)cc1	inactive
CC(=O)NC(CS)C(=O)O (stereo not given)	inactive
CC(=O)C1=C(O)C=C2Oc3c(C(C)=O)c(O)c(C)c(O)c3C2(C)C1=O (stereo not given)	inactive
C=C(C)[C@@H]1CC[C@]2(C)CC[C@]3(C)[C@H](CC[C@@H]4[C@@]5(C)CC[C@H](O)C(C)(C)[C@H]5CC[C@]43C)[C@@H]12	inactive
NC(=NCCCCCCN=C(N)N=C(N)Nc1ccc(Cl)cc1)N=C(N)Nc1ccc(Cl)cc1	3.32 µM (active)
O=C(C=Cc1ccc(CN(CCO)CCc2c[nH]c3ccccc23)cc1)NO	0.105 µM (active)
Cn1cnc(=N)c2[nH]cnc21	0.132 µM (active)
CC(=O)N1CCN(c2ccc(OCc3nn(C)c(C)c3-c3cccc4c(CCCOc5cccc6ccccc56)c(C(=O)O)n(Cc5cccnc5)c34)cc2)CC1	0.0332 µM (active)
CCC[C@@H](C=O)NC(=O)[C@H](CC(C)C)NC(=O)[C@H](CC(C)C)NC(=O)OCc1ccccc1 (Cbz-Leu-Leu-[Nva]-aldehyde)	0.296 µM (active)
Cc1ccc2nc(NCCN)c3ncc(C)n3c2c1	5.9 µM (active)
O=C1c2c(O)cccc2[C@@H]([C@@H]2O[C@H](CO)[C@@H](O)[C@H](O)[C@H]2O)c2cc(CO)cc(O)c21	inactive
CCOC(=O)[C@H](CCc1ccccc1)N[C@@H](C)C(=O)N1[C@@H](C(=O)O)C[C@H]2CCC[C@@H]21	7.43 µM (active)
CO[C@@H]1[C@@H](O)[C@H](O)[C@@H](n2c3c(Cl)cccc3c3c4c(c5c6cccc(Cl)c6[nH]c5c32)C(=O)NC4=O)O[C@@H]1CO	0.833 µM (active)
Cc1onc(-c2ccccc2)c1C(=O)N[C@@H]1C(=O)N2[C@@H](C(=O)O)C(C)(C)S[C@@H]12	inactive
CC(=O)SCC(Cc1ccccc1)C(=O)NCC(=O)OCc1ccccc1 (stereo not given)	1.05 µM (active)
O=C(O)[C@H](CC(=O)N1C[C@@H]2CCCC[C@H]2C1)Cc1ccccc1	inactive
